Source: PubChem BioAssay (Tox21)
Records with an inconclusive call do not appear. Activity calls are given as the source filed them. Calls follow the shape of the full dose curve.

Assay: qHTS assay for small molecule agonists of the p53 signaling pathway - cell viability (AID 651633);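 also: p53RE-bla HCT reporter cells with a stable beta-lactamase p53 reporter; nearly all actives have a fitted effect of over 30% in size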
Conditions: p53RE-bla HCT-116 viability, ATP luminescence, 16 h; series mostly up to 83.3 µM; activity change, negative = cytotoxicity: at the top concentration
From the text: National Center for Advancing Translational Sciences [NCATS]
NIH Chemical Genomics Center [NCGC]
U.S. Environmental Protection Agency [EPA]
National Institutes of Environmental Health Sciences [NIEHS]
National Toxicology Program [NTP]
U.S. Food and Drug Administration [FDA]
p53, a tumor suppressor protein, is activated following cellular insult, including DNA damage and other cellular stresses. The activation of p53 regulates cell fate by inducing DNA repair, cell cycle arrest, apoptosis, or cellular senescence. The activation of p53, therefore, is a good indicator of DNA damage and other cellular stresses. […] The activation of the reporter gene under culture conditions can be detected by fluorescence intensity. This cell line was used to screen the Tox21 compound library in a 1536-well plate format and to identify agonists that activate the p53 signaling pathway.
Tox21 Assay Protocol Summary:
The p53RE-bla cells were dispensed at 4,000 cells/5 ul/well in 1536-well black wall/clear bottom plates using a Multidrop dispenser. After the assay plates were incubated at a 37 C/5% CO2 incubator for 5 hours, 23 nL of compounds dissolved in DMSO, positive controls or DMSO only was transferred to the assay plate by a pin tool. The plates were incubated at 37 C for 16 hours. After 1 uL of LiveBLAzerTM B/G FRET substrate was added using a Flying Reagent Dispenser, the plates were incubated at room temperature for 2 hours, and fluorescence intensity was measured by an Envision plate reader.
For cell viability readout that measures cytotoxicity, 4 ul/well of CellTiter-Glo reagent was added into the assay plates using a Flying Reagent Dispenser. After 30 min incubation at room temperature, the luminescence intensity in the plates was measured using a ViewLux plate reader.
% is scaled to controls: 0 for no effect and ±100 for the full control effect.

Row | SMILES | outcome | activity change, negative = cytotoxicity
1 | Oc1cn2c(n1)Nc1ccc(Cl)c(Cl)c1C2 | inactive | 
2 | Cc1cc(NC(=O)C2=C(O)c3ccccc3S(=O)(=O)N2C)no1 |  | 7.13% (inactive)
3 | CCCCC(CC)COCCO (stereo not given) |  | 13.8% (inactive)
4 | CC(C)CCCC(C)(C)O |  | 10.5% (inactive)
5 | NS(=O)(=O)c1ccc(NC(=O)CCC(=O)O)cc1 |  | 11.5% (inactive)
6 | NCCS | inactive | 
7 | CC(C)=CCOC(=O)c1ccccc1 |  | -1.71% (inactive)
8 | CC(N)C(=O)OC(C)(C)Cc1ccc(Cl)cc1 (stereo not given) |  | -13.3% (inactive)
9 | CCC(C)(CCC(C)C)C(=O)O (stereo not given) |  | 7.63% (inactive)
10 | N[C@@H](CCC(=O)Nc1ccc([N+](=O)[O-])cc1)C(=O)O |  | 15.7% (inactive)
11 | C[Si](C)=O |  | 15.5% [at 8.08 µM] (inactive)
12 | CC1=C(C(=O)O)N2C(=O)[C@@H](NC(=O)[C@H](N)c3ccc(O)cc3)[C@H]2SC1 |  | 14.3% [at 39.1 µM] (inactive)
13 | NC(CO)C(=O)NNCc1ccc(O)c(O)c1O (stereo not given) |  | 12.2% (inactive)
14 | COc1ccc(OC)c(Cl)c1 |  | -11.7% (inactive)
15 | O=C1CCCC(=O)O1 |  | 12% (inactive)
16 | CNS(=O)(=O)CCc1ccc2[nH]cc(C3CCN(C)CC3)c2c1 |  | 31% (inactive)
17 | CC(C)CCCCOC(=O)c1ccccc1C(=O)OCCCCC(C)C |  | -5.97% (inactive)
18 | CCCCCCOC(=O)CC |  | -23.8% (inactive)
19 | C=C(C)C1CCC(C)(O)CC1 (stereo not given) |  | 23.3% (inactive)
20 | CC(C)=O | inactive | 

Row | SMILES | outcome | activity change, negative = cytotoxicity
21 | CC(C)(C)NC(N)=O |  | 15.4% (inactive)
22 | CCN(C)C(=O)Oc1cccc([C@H](C)N(C)C)c1 |  | 16% (inactive)
23 | BrCc1cccc(Oc2ccccc2)c1 |  | 20.6% (inactive)
24 | CC(=O)/C=C/C1C(C)=CCC(C)C1(C)C (stereo not given) |  | 9.3% (inactive)
25 | OCCN(CCO)c1cccc(Cl)c1 |  | 10.1% (inactive)
26 | CN(C)CCOCCO |  | 17.5% (inactive)
27 | COC(=O)c1ccccc1C(=O)c1ccc(OCCN2CCCCC2)cc1 |  | 21.1% (inactive)
28 | COc1cc(N)ccc1C |  | 17.6% (inactive)
29 | Brc1ccc(-c2ccccc2)cc1 |  | 16.3% (inactive)
30 | CCOC(=O)c1ccc(OC(=O)CCCCCN=C(N)N)cc1 |  | 13.3% [at 39.1 µM] (inactive)
31 | OC[C@H](Cc1cccc(O)c1)[C@H](CO)Cc1cccc(O)c1 |  | -25.9% [at 95.3 µM] (inactive)
32 | N#Cc1ccc(C(=O)O)cc1 |  | -4% (inactive)
33 | O=S(O)(O)=S |  | 18.5% [at 8.08 µM] (inactive)
34 | COc1cc(C(=S)N2CCOCC2)cc(OC)c1OC |  | 11.6% (inactive)
35 | C#CC(C)N(C)C(=O)Nc1ccc(Cl)cc1 (stereo not given) |  | 7.04% (inactive)
36 | c1ccc2c(c1)ccc1c3ccccc3ccc21 |  | -6% (inactive)
37 | Cc1ccccc1N=O |  | 17% [at 95.3 µM] (inactive)
38 | COc1cc(NS(=O)(=O)c2ccc(N)cc2)nc(OC)n1 |  | -16.1% [at 39.1 µM] (inactive)
39 | CC(=O)N[C@@H](CCC(=O)O)C(=O)O |  | 10.8% (inactive)
40 | CC/C=C\CC1=C(C)CCC1=O |  | 15.3% (inactive)
